From the supplement of paper PMC8728848
The full list was thinned out, with the strongest signals kept by preference.

How the values were obtained:
Assay in all cases: glycan array binding signal (z-score within array); higher = stronger binding
Details in all cases: glycan notation: IUPAC condensed, linker removed
[1] = target: Gal(b1-4)GlcNAc(b1-3)[Gal(b1-4)GlcNAc(b1-6)]Gal(b1-4)GlcNAc
How it was run: (§1)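 From the Consortium for Functional Glycomics database, 3228 arrays were curated, keeping only those whose protein sequence was available. Binding is given as a within-array Z-score averaged across arrays sharing a protein sequence and across linkers. Negative Z-scores can be read as non-binding.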

[2] = target: Gal(b1-6)Gal
How it was run: as §1

[3] = target: Gal6P(b1-4)GlcNAc
How it was run: as §1

[4] = target: Gal6S(b1-4)Glc
How it was run: as §1

[5] = target: Gal6S(b1-4)Glc6S
How it was run: as §1

[6] = target: GalNAc(b1-3)Gal(a1-6)Gal(b1-4)Glc
How it was run: as §1

[7] = target: GalNAc(b1-4)GlcNAc(b1-2)Man(a1-3)[GalNAc(b1-4)GlcNAc(b1-2)Man(a1-6)]Man(b1-4)GlcNAc(b1-4)GlcNAc
How it was run: as §1

[8] = target: GalNAc(b1-4)GlcNAc6S
How it was run: as §1

[9] = target: Glc(a1-4)Glc(a1-4)Glc(a1-4)Glc
How it was run: as §1

[10] = target: Glc(b1-6)Glc
How it was run: as §1

[11] = target: GlcNAc(a1-4)Gal(b1-4)GlcNAc(b1-3)Gal(b1-4)GlcNAc
How it was run: as §1

[12] = target: GlcNAc(b1-2)[GlcNAc(b1-6)]Man(a1-6)[GlcNAc(b1-2)Man(a1-3)]Man(b1-4)GlcNAc(b1-4)GlcNAc
How it was run: as §1

[13] = target: GlcNAc(b1-3)Gal(b1-4)GlcNAc(b1-3)Gal(b1-4)GlcNAc(b1-2)Man(a1-3)[GlcNAc(b1-3)Gal(b1-4)GlcNAc(b1-3)Gal(b1-4)GlcNAc(b1-2)Man(a1-6)]Man(b1-4)GlcNAc(b1-4)GlcNAc
How it was run: as §1

[14] = target: GlcNAc(b1-3)Gal(b1-4)GlcNAc(b1-3)Gal(b1-4)GlcNAc(b1-2)Man(a1-3)[GlcNAc(b1-3)Gal(b1-4)GlcNAc(b1-3)Gal(b1-4)GlcNAc(b1-2)Man(a1-6)]Man(b1-4)GlcNAc(b1-4)[Fuc(a1-6)]GlcNAc
How it was run: as §1

[15] = target: GlcNAc(b1-3)Gal(b1-4)GlcNAc(b1-3)Gal(b1-4)GlcNAc(b1-3)Gal(b1-4)GlcNAc(b1-2)Man(a1-3)[GlcNAc(b1-3)Gal(b1-4)GlcNAc(b1-3)Gal(b1-4)GlcNAc(b1-3)Gal(b1-4)GlcNAc(b1-2)Man(a1-6)]Man(b1-4)GlcNAc(b1-4)[Fuc(a1-6)]GlcNAc
How it was run: as §1

[16] = target: GlcNAc(b1-4)Gal(b1-4)GlcNAc
How it was run: as §1

[17] = target: GlcNAc(b1-4)GlcNAc(b1-4)GlcNAc(b1-4)GlcNAc(b1-4)GlcNAc(b1-4)GlcNAc
How it was run: as §1

[18] = target: GlcNAc(b1-4)[GlcNAc(b1-6)]GalNAc
How it was run: as §1

[19] = target: Man(a1-2)Man(a1-3)Man
How it was run: as §1

[20] = target: Man(a1-2)Man(a1-3)[Man(a1-2)Man(a1-6)]Man(a1-6)[Man(a1-2)Man(a1-2)Man(a1-3)]Man(b1-4)GlcNAc(b1-4)GlcNAc
How it was run: as §1

[21] = target: Man(a1-6)Man
How it was run: as §1

[22] = target: Man(b1-4)GlcNAc
How it was run: as §1

[23] = target: Neu5Ac(a2-3)Gal(b1-3)[GlcNAc(b1-6)]GalNAc
How it was run: as §1

[24] = target: Neu5Ac(a2-3)Gal(b1-4)[Fuc(a1-3)]GlcNAc(b1-6)[Neu5Ac(a2-3)Gal(b1-3)]GalNAc
How it was run: as §1

[25] = target: Neu5Ac(a2-6)Gal
How it was run: as §1

[26] = target: Neu5Ac(a2-6)Gal(b1-3)GlcNAc(b1-3)[Gal(b1-4)GlcNAc(b1-6)]Gal(b1-4)Glc
How it was run: as §1

[27] = target: Neu5Ac(a2-6)Gal(b1-4)GlcNAc(b1-3)Gal(b1-4)GlcNAc(b1-3)Gal(b1-4)GlcNAc
How it was run: as §1

[28] = target: Neu5Ac(a2-6)Gal(b1-4)GlcNAc(b1-3)Gal(b1-4)GlcNAc(b1-3)Gal(b1-4)GlcNAc(b1-2)Man(a1-3)[Neu5Ac(a2-6)Gal(b1-4)GlcNAc(b1-3)Gal(b1-4)GlcNAc(b1-3)Gal(b1-4)GlcNAc(b1-2)Man(a1-6)]GalNAc
How it was run: as §1

[29] = target: Neu5Ac(a2-8)Neu5Ac(a2-8)Neu5Ac(a2-8)Neu5Ac(a2-3)[GalNAc(b1-4)]Gal(b1-4)Glc
How it was run: as §1

[30] = target: Neu5Ac(a2-8)Neu5Gc(a2-3)Gal(b1-4)GlcNAc
How it was run: as §1

[31] = target: Neu5Ac(b2-6)GalNAc
How it was run: as §1

[32] = target: Neu5Ac9Ac(a2-3)Gal(b1-3)GlcNAc
How it was run: as §1

[33] = target: Neu5Ac9Ac(a2-6)Gal(b1-4)GlcNAc
How it was run: as §1

[34] = target: Neu5Gc(a2-3)Gal(b1-3)GlcNAc
How it was run: as §1

B1: SBD-G4S3-Fc (protein)
chain: MASIPSSASVQLDSYNYDGSTFSGKIYVKNIAYSKKVTVVYADGSDNWNNNGNIIAASFSGPISGSNYEYWTFSASVKGIKEFYIKYEVSGKTYYDNNNSANYQVSTGGGGSGGGGSGGGGSEFVPRDCGCKPCICTVPEVSSVFIFPPKPKDVLTITLTPKVTCVVVDISKDDPEVQFSWFVDDVEVHTAQTQPREEQFNSTFRSVSELPIMHQDWLNGKEFKCRVNSAAFPAPIEKTISKTKGRPKAPQVYTIPPPKEQMAKDKVSLTCMITDFFPEDITVEWQWNGQPAENYKNTQPIMDTDGSYFVYSKLNVQKSNWEAGNTFTCSVLHEGLHNHHTEKSLSHSPGAA
glycan array binding signal (z-score) [1]: -0.023 | glycan array binding signal (z-score) [2]: -0.372 | glycan array binding signal (z-score) [3]: -0.45 | glycan array binding signal (z-score) [4]: 0.105 | glycan array binding signal (z-score) [5]: 0.402 | glycan array binding signal (z-score) [6]: -0.468 | glycan array binding signal (z-score) [7]: -0.087 | glycan array binding signal (z-score) [8]: -0.208 | glycan array binding signal (z-score) [9]: 12.1 | glycan array binding signal (z-score) [10]: 0.309 | glycan array binding signal (z-score) [11]: -0.415 | glycan array binding signal (z-score) [12]: -0.075 | glycan array binding signal (z-score) [13]: 3.18 | glycan array binding signal (z-score) [14]: 1.28 | glycan array binding signal (z-score) [15]: 1.91 | glycan array binding signal (z-score) [16]: -0.117 | glycan array binding signal (z-score) [17]: -0.372 | glycan array binding signal (z-score) [18]: 0.069 | glycan array binding signal (z-score) [19]: -0.16 | glycan array binding signal (z-score) [20]: -0.404 | glycan array binding signal (z-score) [21]: -0.195 | glycan array binding signal (z-score) [22]: -0.231 | glycan array binding signal (z-score) [23]: -0.317 | glycan array binding signal (z-score) [24]: -0.117 | glycan array binding signal (z-score) [25]: -0.041 | glycan array binding signal (z-score) [26]: -0.05 | glycan array binding signal (z-score) [27]: 0.075 | glycan array binding signal (z-score) [28]: 1.23 | glycan array binding signal (z-score) [29]: -0.006 | glycan array binding signal (z-score) [30]: 7.21 | glycan array binding signal (z-score) [31]: -0.513 | glycan array binding signal (z-score) [32]: 0.058 | glycan array binding signal (z-score) [33]: 0.039 | glycan array binding signal (z-score) [34]: -0.167
